Measured values: ChEMBL document CHEMBL4513216, “Probing the Open Global Health Chemical Diversity Library for Multistage-Active Starting Points for Next-Generation Antimalarials” (ACS Infect Dis, 2020)
Screen size: about 68,000 compounds; about 2,700 (4%) showed an effect of 50% or more. What follows is part of a selection rich in strong results, with near analogues and random picks from the rest.

What follows are compounds tested on Plasmodium berghei (assay: Screen against P. berghei liver stage (PbLuc), transformed with Luciferase, at 2uM). Conditions: tested at 2 uM.
Format: functional, HepG2
`NC(=O)CN1CCCCC1c1nc(N)ncc1-c1cccc(F)c1` (configuration not stated) was tested, and the INHIBITION was 18.64%. Compound `CC(C)NC1CCc2[nH]c(=O)ccc2C1` (configuration not stated) has an INHIBITION of -13.79%. `COc1c(Br)c(C(=O)NC2CCCC2)nn1C` was tested, and the INHIBITION was 32.75%. With `Cc1cc(NC(=O)NCC(O)c2ccc(F)cc2)n(C)n1` (configuration not stated) the INHIBITION was 50.75%. `CCC(CC)NC(=O)c1ccc2nnc(C3CCN(C(C)=O)C3)n2c1` (configuration not stated) gave an INHIBITION of 30.75%. Work on `CC(=O)N1CCCN(C(=O)c2cnn(-c3ccccc3Cl)c2)CC1` yielded an INHIBITION of 82.5%. `CCC(CC)n1nc(C)cc1NC(=O)C1CCCO1` (configuration not stated) gave an INHIBITION of 53.61%. For `CCn1cc(CNCC(c2ccc(C)s2)N2CCOCC2)cn1` (configuration not stated), the INHIBITION was 8.33%. With `COc1ccc(CC(=O)N2CCCCC2Cn2cccn2)cc1OC` (configuration not stated) the INHIBITION was -40.17%. Work on `Cc1nc(C)c(C(C)NCc2c(C(C)C)nn(C)c2N(C)C)s1` (configuration not stated) yielded an INHIBITION of -34.69%. For `Cn1cc(CN2CC[C@H]3O[C@H](C(=O)NC4CC4)CC[C@H]32)c2ccccc21`, the INHIBITION was -18.7%. For `Cc1cc(-c2cccc(C(=O)O)c2)nc(C2CCN(C(C)C)CC2)n1`, the INHIBITION was 24.56%. `CS(=O)(=O)N1C[C@@H]2CC[C@H]1CN(Cc1ccncc1)C2` gave an INHIBITION of -56.9%. In the case of `N#CCCCOc1cccc(CN2CCCC2c2ccc[nH]2)c1` (configuration not stated), the INHIBITION is reported as -61.99%. `CNC1CCCN(Cc2noc(C3CC3)n2)C1` (configuration not stated) showed an INHIBITION of 8.91%. Work on `Cc1cnc(N2CC3(CCN(C(=O)c4ccoc4)C3)C2)nc1` yielded an INHIBITION of -18.49%. With `CCCn1nc(C)c2c1NC(=O)CC2c1ccc(CN2CCCC2)s1` (configuration not stated) the INHIBITION was 5.02%. In the case of `CC(C)=CCS(=O)(=O)Cc1ccn(-c2cccc(F)c2)n1`, the INHIBITION is reported as 58.14%. In the case of `Cc1cc(C)c(CCNC(=O)CN2CCCN(C(N)=O)CC2)c(C)c1`, the INHIBITION is reported as 66.74%. `O=C(Cc1ccccc1)N1CCOC(c2nc(-c3ncccn3)no2)C1` (configuration not stated) showed an INHIBITION of 0.18%. `CC(C)c1nnc2n1CCN(C(=O)CN1CCc3sccc3C1)C2` gave an INHIBITION of -9.3%. In the case of `CCc1cnc(CN2C(=O)CC3(CCSC3)C2=O)o1` (configuration not stated), the INHIBITION is reported as 15.39%. `CN(Cc1cnn(C)c1)C1CCCN(Cc2noc(C3CC3)n2)C1` (configuration not stated) was tested, and the INHIBITION was 22.75%. `CCN(C)C(=O)[C@H]1C[C@@](CC(C)C)(C(=O)OC)N(C)[C@H]1c1cccnc1` was tested, and the INHIBITION was 59.03%. Work on `COCc1ccc(C(=O)N2CC[C@H](O)[C@@H](n3ccnc3)CC2)cc1` yielded an INHIBITION of -7.01%. `Cc1cncc(C(=O)N2CCN(c3cnn(C)c(=O)c3)CC2)c1` was tested, and the INHIBITION was 41.05%. In the case of `CC(=O)N(C)c1nc(Cn2nnnc2C2CCCC2)cs1`, the INHIBITION is reported as -26.07%. `COc1ccc(CN2CCC(c3cc(O)nc(C)n3)C2)c(OC)c1` (configuration not stated) gave an INHIBITION of 52.01%. `CCc1nc(CN2CCCN(C(=O)c3cnc(C)cn3)CC2)cs1` was tested, and the INHIBITION was -12.19%. `COc1ccc(CNc2cnn(CC(F)F)c2)cc1` showed an INHIBITION of -15.93%. With `CN(Cc1nccn1CC(F)(F)F)C(=O)c1ccc(F)cc1F` the INHIBITION was 73.96%. With `CC(c1ccco1)N(C(=O)NCc1ccon1)C1CC1` (configuration not stated) the INHIBITION was 1.88%. Compound `CN(CCC#N)C(=O)CSc1cc(F)ccc1F` has an INHIBITION of 6.82%. For `Cc1nc(Nc2ncc(C)s2)cc(C2CCCN2)n1` (configuration not stated), the INHIBITION was -30.88%. `Cc1ccc(NS(=O)(=O)C=c2[nH]c(=O)n3cccc3c2=O)cc1` showed an INHIBITION of -68.56%. Compound `CCc1cc(C(=O)N[C@H]2CN(CCS(C)(=O)=O)C[C@@H]2C2CC2)[nH]n1` has an INHIBITION of -90.7%. With `CCC1CN(CCC(=O)N(C)C)CCN1CCOC` (configuration not stated) the INHIBITION was -7.41%. In the case of `O=C(c1ccc(F)cc1F)N1C[C@@H](O)[C@H](N2CCOCC2)C1`, the INHIBITION is reported as 13.51%. With `CN(C)Cc1nnc(C2CCCN(c3nccc4ccccc34)C2)n1C` (configuration not stated) the INHIBITION was 63.01%. Work on `CCC(=O)NCC(=O)NCC(C)(C)c1cccc(Br)c1` yielded an INHIBITION of 15.2%. For `CCCOc1ncccc1CNc1nnc(C)c(C)c1C#N`, the INHIBITION was 42.12%. Compound `COCc1nc(C2CC2)nn1-c1cccc(F)c1` has an INHIBITION of -1.57%. With `Cc1ccc(C)c(CC(=O)NC2CCCS(=O)(=O)C2)c1` (configuration not stated) the INHIBITION was 57.75%. `CCNCc1ccc(OCc2ccc3c(c2)OCCO3)cc1` gave an INHIBITION of 12.94%. Compound `Cn1c2ncccc2c(=O)n1CC(=O)NCCc1c(F)cccc1F` has an INHIBITION of -0.83%. In the case of `C[C@@H](NC(=O)c1cnccn1)c1c(-c2ccc(F)cc2)noc1C(=O)O`, the INHIBITION is reported as 34.79%. For `NC(=O)NC(=O)C(c1ccccc1)N1CCN(Cc2ccc(Cl)s2)CC1` (configuration not stated), the INHIBITION was -72.31%. For `O=C(NCc1nnc2n1CCC2)c1ccc(Br)s1`, the INHIBITION was 22.39%. With `CC(C)c1nc(CN2CCOC(Cn3cncn3)C2)cs1` (configuration not stated) the INHIBITION was 11.2%. In the case of `Cc1cc(CN2CCCC(Cn3cncn3)C2)on1` (configuration not stated), the INHIBITION is reported as 59.54%. With `CCN(CC)S(=O)(=O)c1csc(C(=O)N2CCC(C(N)=O)CC2)c1` the INHIBITION was 14.27%. For `c1ccc(C[C@H]2CN(C3CCOCC3)CC[C@H]2OCC2CC2)cc1`, the INHIBITION was -22.32%. `CN1CCN(C(=O)N2CCCC(c3nccn3CC3CCC3)C2)CC1` (configuration not stated) gave an INHIBITION of -18.71%. Work on `CC(C)NC(=O)c1ccc2c(c1)C(c1nc[nH]n1)CN2S(C)(=O)=O` (configuration not stated) yielded an INHIBITION of -18.52%. With `Cc1cnc2c(S(=O)(=O)NCC3CCS(=O)(=O)C3)cccc2c1` (configuration not stated) the INHIBITION was -84.03%. With `COCC(NC(=O)c1cc(NC(C)=O)ccc1Cl)c1ccccn1` (configuration not stated) the INHIBITION was 29.13%. Compound `CCNc1ncc(C)c(-c2cnn(C)c2)n1` has an INHIBITION of 8.26%. `Cc1c(NC(=O)NC2CCCC2)cccc1C(=O)N1CCSCC1` showed an INHIBITION of -12.09%. For `Cc1cccc(N(CC(=O)c2ccccc2)C2=NCCCCC2)c1`, the INHIBITION was -17.7%. `CN1CCc2ccc(NCc3cscn3)cc2C1=O` showed an INHIBITION of 36.28%. In the case of `O=C(NCc1nnc2n1CCCC2)c1ccc(C2CCCO2)s1` (configuration not stated), the INHIBITION is reported as 29.22%. `CCOC(=O)CC(c1ccc(OC)cc1)c1c(O)n[nH]c1C` (configuration not stated) was tested, and the INHIBITION was -43.9%. `O=C(NCCc1cc(N2CCOCC2)nc(NC2CC2)n1)C1CC1` was tested, and the INHIBITION was 38.45%. `COCCC1COC2(CCN(C(=O)c3ccccc3)CC2)C1` (configuration not stated) showed an INHIBITION of -40.63%. For `Cc1cn2nc(N3CCCC3CC(C)(C)C)sc2n1` (configuration not stated), the INHIBITION was 29.11%. With `CCn1c(CN2CCN(CC(N)=O)CC2)nc2c(F)cccc21` the INHIBITION was 27.55%. `Cc1nn(C)c(N(C)C)c1CNCc1cccc(Cn2cncn2)c1` showed an INHIBITION of -42.39%. With `O=C([C@H]1CCCO1)N1CCc2ncnc(NC3CC3)c2CC1` the INHIBITION was -15.36%. Compound `CC(C)N1CCOC[C@H]1c1nc(C(C)(C)C)c[nH]1` has an INHIBITION of -0.14%. `O=C(c1ccnc(-n2ccnc2)c1)N1CCCC(n2ccnc2)C1` (configuration not stated) showed an INHIBITION of 70.27%. With `O=C(NCC1CCN(c2ncccn2)CC1)c1cnccn1` the INHIBITION was 26.66%. In the case of `Cc1cc2cc(Nc3c(C#N)c(=O)n(C)c(=O)n3C)ccc2[nH]1`, the INHIBITION is reported as 13.53%. `Cc1c(O)cccc1C(=O)N1CCCC2(C1)C(=O)N(C)c1ccccc12` (configuration not stated) was tested, and the INHIBITION was -91.67%. `CC(C)(C)NC[C@@H]1CCC[C@@H]2CN(Cc3csnn3)C[C@@H]21` gave an INHIBITION of -21.74%. `O=C(NC1CCN(Cn2nc(-c3ccccc3)oc2=O)CC1)C1CC1` showed an INHIBITION of -0.69%. `CN(c1ccc(CNC(=O)c2c[nH]c(=O)c(Cl)c2)cc1)C1CCCCC1` gave an INHIBITION of -20.64%. Work on `CC(=O)N1N=C(c2ccccc2)OC1C(=O)NCCc1ccc(O)cc1` (configuration not stated) yielded an INHIBITION of 26.64%. Work on `COc1ccccc1C(=O)N1CCN(C(=O)CCn2ccnc2)CC1` yielded an INHIBITION of 51.4%. `O=C(NCCc1nnc2n1CCCCC2)N1CCC2(CCOC2)C1` (configuration not stated) showed an INHIBITION of 69.67%. In the case of `CCCS(=O)(=O)N1C[C@@H](c2nc(C)no2)C[C@H]2OCC[C@H]21`, the INHIBITION is reported as -27.12%. In the case of `O=C(CCc1nccs1)N1CCN(c2ccccc2F)CC1`, the INHIBITION is reported as 44.12%. `O=C(Cc1ccc(S(=O)(=O)C(F)F)cc1)N1CCC1` gave an INHIBITION of 17.61%. Work on `CNC(=O)c1cccc(CNC(C)c2cc(Cl)ccc2OC)c1` (configuration not stated) yielded an INHIBITION of 19.81%. `N#Cc1c(Cl)nsc1N1CCN(CC2CCCCC2)CC1` was tested, and the INHIBITION was 29.89%. In the case of `Cc1nnsc1C(=O)N1CCN(CC2CC2)[C@@H]2CS(=O)(=O)C[C@@H]21`, the INHIBITION is reported as 0.54%. `CN(C)[C@@H]1CCN(C(=O)Cc2cccs2)[C@H]1Cc1ccncc1` gave an INHIBITION of -23.59%. `Cc1noc(C)c1CN1CC[C@H]2OCC[C@@H](C(=O)NCC3CC3)[C@@H]2C1` showed an INHIBITION of 6.04%. For `CN(Cc1cccnc1)CC1CCCN1c1cccnn1` (configuration not stated), the INHIBITION was 33.31%. With `CC(C)CC(O)C1CCN(C(=O)c2ccc(C(F)(F)F)nc2O)CC1` (configuration not stated) the INHIBITION was 72.05%. For `CC(C(=O)N1CCN(C(=O)c2ccc(F)cc2)CC1)n1ccnc1` (configuration not stated), the INHIBITION was 54.41%. `CC(C)=CCN1CCN(C(=O)c2snnc2C)[C@H]2CS(=O)(=O)C[C@H]21` showed an INHIBITION of 51.38%. In the case of `Cc1nn(C)c(C)c1C1CCCN1Cc1nc(C)c2ccccc2n1` (configuration not stated), the INHIBITION is reported as 5.1%. With `CC(C)CN1CCC(NC(C)c2ccccc2-n2cccn2)CC1` (configuration not stated) the INHIBITION was 12.11%. For `CC(Nc1ccn(Cc2ccccn2)n1)C(=O)NC(C)(C)C` (configuration not stated), the INHIBITION was -48.1%. `CNC(=O)c1cc(C)nc(C2(C)CCCN2c2cc(C)ncn2)n1` (configuration not stated) was tested, and the INHIBITION was -4.78%. For `O=c1[nH]nc2c(S(=O)(=O)N3CCCCC3)cccn12`, the INHIBITION was 6.33%. In the case of `CCOCCN1CCN(Cc2nnc(C3CC3)o2)CC1`, the INHIBITION is reported as 51.7%. `CN(Cc1ccco1)C[C@H]1OC[C@@H]2CCN(Cc3ccsc3)C[C@@H]21` showed an INHIBITION of 22.89%. `CCOCC1CN(Cc2ccoc2)Cc2nn(C)cc21` (configuration not stated) gave an INHIBITION of -55.93%. With `Cc1nc(C2CCCN(C(=O)c3cnn(C(C)(C)C)c3)C2)no1` (configuration not stated) the INHIBITION was 56.12%. Work on `CCOCc1nc2c(c(N3CCCn4nc(C)cc4C3)n1)CCNCC2` yielded an INHIBITION of -31.55%. In the case of `Cc1cc(C)nc(NC(C)Cc2cnccn2)n1` (configuration not stated), the INHIBITION is reported as 4.42%.
